# From PubChem BioAssay
# IL-1B inflam inh: qHTS for Inhibitors of Inflammasome Signaling: IL-1-beta AlphaLISA Primary Screen. activity change, % at 57.5 µM. 360,000 compounds, 4.7% hits. THP-1 LPS/ATP IL-1B secretion, AlphaLISA, 16 h; hits give low values; in the data active = activity change below about -50%; inconclusive = mostly about -30% to -49%; also: % is scaled to controls: 0 for no effect and ±100 for the full control effect
#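 THP-1 cells pretreated 1 hr with compounds (up to 57.5 uM final), then stimulated with LPS (250 ng/mL final) plus ATP (1.25 mM final); secreted IL-1B measured by AlphaLISA after 16 hr, decreased signal indicating inhibition.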
# SW480 rerep: A quantitative high throughput screen for small molecules that induce DNA re-replication in SW480 colon adenocarcinoma cells; SW480 DNA re-replication, Hoechst DNA content imaging, 48 h; 340,000 compounds, 1.8% hits; Potency, µM (titrated, usually from 46.1 µM), for inactives: at the top dose re-replication activation, actives largely listed as activators; AID 624297, 2012; also: potency is read from the fitted curve at half-maximal effect; % of control where 0% means no effect; nearly all actives have a fitted effect of over 55% in size
#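 Per well, 250 cells were exposed to pinned compound for 48 hr. Nuclear DNA was visualised with Hoechst (40 min, 37 C) and total object intensity recorded by fluorescence scanning.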
# MCF10A rereplic: A quantitative high throughput screen for small molecules that induce DNA re-replication in MCF 10a normal breast cells. 350,000 compounds, 2.9% hits. MCF 10A DNA re-replication, Hoechst nuclear intensity, 48 h. AID 624296, 2012. Potency, µM (titrated, usually from 46.1 µM), inactives show top-dose activity, positive = re-replication, hits mostly activators; also: potency is read from the fitted curve at half-maximal effect; % of control where 0% means no effect; nearly all actives have a fitted effect of over 50% in size
# Chronic BCR inh: qHTS Assay to Find Inhibitors of Chronic Active B-Cell Receptor Signaling; Potency, µM (doses to about 46.1 µM), for the others: top-dose activity change, negative = inhibition, usual class: inhibitors; ABC-DLBCL IkBa-CBG/CBR reporter, luminescence ratio, 4 h; 340,000 compounds, 0.05% hits; AID 493014, 2011; active = well fitted inhibition curve with a large enough effect in the signal ratio, with a control signal flat, not every such curve was filed as active; inconclusive = small, poorly fitted or top-dose-only effect, or effect the other way, or a change in a side signal; the % refers to the signal ratio;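 also: potency is read from the fitted curve at half-maximal effect; plate controls were basal doxycycline-induced cells for no effect and cells given 10 µM MG132 for full effect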
#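 Cell line TMD8 (human ABC DLBCL), stably expressing tet-inducible CBG68-IkBa fusion and CBR; IMDM/0.5% FBS; cpd up to 46 uM; dox induction, 4 h, 37C/5% CO2; dual luminescence; green/red ratio; MG132 control.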
# TDP1 cell noCPT: qHTS for Inhibitors of human tyrosyl-DNA phosphodiesterase 1 (TDP1): qHTS in cells in absence of CPT | DT40 Tdp1-/- hTDP1 cells, no CPT, ATP luminescence, 48 h | Potency, µM (highest dose often 46.2 µM), for inactives: at the highest dose activity change, negative = growth inhibition, most hits filed as inhibitors | 420,000 compounds, 15% hits | AID 686978, 2013; also: potency is read from the fitted curve at half-maximal effect; % is scaled to controls: 0 for no effect and ±100 for the full control effect; nearly all actives have a fitted effect of over 55% in size
#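 No-CPT arm: Tdp1-/-;hTDP1 DT40 cells (400/well) plus compounds, incubated ≥48 hr at 37 °C. Readout CellTiter-Glo luminescence.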
# DT40 TDP1 CPT: qHTS for Inhibitors of human tyrosyl-DNA phosphodiesterase 1 (TDP1): qHTS in cells in presence of CPT; chicken DT40 Tdp1-/-;hTDP1 cells + 20 nM CPT, ATP luminescence, 48 h; Potency, µM (doses to about 46.2 µM), for inactives: at the top dose activity change, negative = growth inhibition, most hits filed as inhibitors; 420,000 compounds, 12% hits; AID 686979, 2013; also: potency is read from the fitted curve at half-maximal effect; % is scaled to controls: 0 for no effect and ±100 for the full control effect; nearly all actives have a fitted effect of over 55% in size
#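 Chicken DT40 Tdp1-/- cells stably complemented with human TDP1 were seeded at 400 cells/well in medium containing 20 nM camptothecin, exposed to pin-transferred compounds, and grown at 37 °C for at least 48 hr. Viability was read as ATP luminescence.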
# An asterisk follows results filed as active; ? = inconclusive; . = no result given; ! = a repeat was not active; [ ] = another dose, or the depositor's remark. The list is not random: actives were taken first. Their share in the collection is about 19%. Unless noted, calls follow the shape of the dose curve; as a rule, active = well fitted curve in the direction sought with a large enough effect; inconclusive = small, poorly fitted or top-dose-only effect, or another doubt; inactive = no such curve, though single readings can be large; an effect the other way counts as inactive or inconclusive.
SMILES,IL-1B inflam inh,SW480 rerep,MCF10A rereplic,Chronic BCR inh,TDP1 cell noCPT,DT40 TDP1 CPT
C/C(Cl)=C/CSc1nc2c(c(=O)[nH]c(=O)n2C)n1C(C)C,29,1%,2%,?,16µM*,?
CCc1ccccc1NC(=O)C1CCCN(c2cnccn2)C1 (configuration not stated),.,.,.,.,7%,-16%
O=C(CCCc1nc(-c2ccccc2)no1)Nc1cccnc1,98,-7%,0%,22%,?,?
Cc1ccc(OCc2cc(C(=O)NCc3cc(F)ccc3C)no2)cn1,-2,?,?,1%,?,16µM*
CN(C)c1ccc(-c2nc3ccccn3c2Nc2ccc3c(c2)OCCO3)cc1,.,.,.,.,?,21µM*
COCCCNC(=O)N1CCN(c2nnc(C)c3c(C)n(-c4ccc(Cl)cc4)nc23)CC1,.,.,.,.,-12%,-10%
O=C([C@H]1O[C@@H](n2ccc(=O)[nH]c2=O)[C@H](O)[C@@H]1O)N1CCSC1,4,.,.,.,18%,16%
CC(=O)Nc1sc(N/N=C/c2ccc(N(C)C)cc2)nc1-c1ccc(C)cc1,-18,-1%,-1%,-8%,-20%,-12%
CC(C)N(C(=O)COC(=O)c1ccccc1C(=O)c1ccc(Cl)c([N+](=O)[O-])c1)C(C)C,-102*,?,?,?,?,?
CNC(=O)CSc1nnc(-c2ccco2)n1-c1cccc(OC)c1,-20,-12%,0%,0%,12%,-9%
NC(C(=O)O)C(O)c1ccc(O)c(O)c1 (configuration not stated),.,-6%,8%,.,.,.
c1ccc(-c2nc3nc4ccccc4nc3n2Cc2ccco2)cc1,-7,-4%,?,?,22µM*,?
CC(NC(=O)CCCc1ccccc1)c1ccncc1 (configuration not stated),9,-107%,-1%,2%,-10%,9%
Cc1ccccc1-n1nc(C(=O)c2cccs2)cc(-c2nc3ccccc3[nH]2)c1=N,14,?,26%,0%,7.3µM*,12µM*
COc1ccccc1C(=O)Nc1ccc2oc(-c3ccc(F)cc3)nc2c1,16,?,?,?,?,18µM*
CCCn1nc(NS(=O)(=O)c2cccc3nonc23)c2cc3cccc(C)c3nc21,13,12%,?,-4%,-28%,-24%
CCOC(=O)C1CCN(S(=O)(=O)c2cc(Br)cc3c2N(C(=O)CC)CC3)CC1,.,.,.,.,3%,3%
CCOc1ccccc1C(=O)Oc1c(S(=O)(=O)c2ccc(C)cc2)c(C)nn1-c1ccccc1,.,.,.,.,21µM*,10µM*
CC(C(=O)O)n1cc(C#N)c(=O)[nH]c1=O (configuration not stated),16,-5%,-15%,.,-8%,-15%
CC(C)Oc1ccc(OCCNC2CCCC2)cc1,-8,-9%,?,8%,-3%,-7%
CCc1noc(C)c1C(=O)N(C)CC(=O)Nc1ccc(F)c(F)c1F,15,-6%,1%,4%,-8%,-3%
Cc1ccc(Cl)cc1-n1ncc2c(N3CCN(Cc4ccccc4)CC3)ncnc21,.,.,.,5%,2.3µM*,2.6µM*
O=C(c1ccccc1F)N1CCN(c2ccc([N+](=O)[O-])c(NCC3CCCO3)c2)CC1 (configuration not stated),-17,-2%,-6%,-5%,18µM*,?
Cc1c(Cc2ccccc2)c(=O)oc2cc(OCC(=O)NCC3CCC(C(=O)O)CC3)ccc12 (configuration not stated),10,12%,-2%,?,-10%,3%
COc1ccc(OC)c(NC(=O)c2ccc(CN3CCc4ccccc4C3)cc2)c1,-8,2%,?,0%,?,?
SMILES,IL-1B inflam inh,SW480 rerep,MCF10A rereplic,Chronic BCR inh,TDP1 cell noCPT,DT40 TDP1 CPT
N#CCCN(C(=O)COc1ccc(Cl)cc1Cl)c1ccccc1,22,23%,3%,1%,-16%,1%
O=[N+]([O-])c1ccc(-c2nc(Nc3cccc(O)c3)c3ccccc3n2)cc1,-70*,2%,?,?,4.1µM*,16µM*
Cc1ccc(-c2cc(-c3ccccc3)nc(Cl)n2)cc1,44,?,-6%,3%,?,-14%
COc1cccc(-c2nc(SCC(=O)Nc3ccc4c(c3)OCCO4)c(-c3ccccc3)[nH]2)c1,.,.,.,.,18µM*,23µM*
O=C1NC(=O)C(=Cc2ccccc2[N+](=O)[O-])S1,?,?,21µM*,.,21µM*,?
CC(C)C[C@H](CO)N(Cc1ccccc1)S(=O)(=O)N(Cc1ccccc1)[C@@H](CO)CC(C)C,-87*,18%,?,?,12µM*!,16µM*
COc1c(Cl)cc(Cl)cc1C(=O)Nc1ccc(CN2CCCCC2)cc1,-20,-1%,12µM*,-1%,16µM*,?
Cc1ccc2nc3c(cc(C(=O)NCc4ccco4)c(=N)n3C3CCCC3)c(=O)n2c1,.,.,.,-4%,.,.
CN1C2CCC1/C(=C\c1ccccc1F)C(=O)/C2=C/c1ccccc1F,-101*,12%,?,-6%,?,?
CC1(c2ccc(NC(=O)c3ccccc3F)cc2)CC1(Cl)Cl (configuration not stated),20,3%,6%,-17%,?,?
COc1ccc(F)cc1S(=O)(=O)NCc1cc(=O)n(C)c(=O)n1C,17,-3%,-2%,11%,21%,11%
CCC(=O)Nc1nc2ccccc2n1CCN(CC)CC,1,-6%,-7%,4%,-4%,29µM*
COCc1ccc(CN2CCCC(CO)(Cc3cccc(OC)c3)C2)o1 (configuration not stated),-16,?,?,-10%,-43%,?
CC(=O)c1c(C)n(CCc2ccc(Cl)cc2)c2ccc(O)cc12,-12,0%,-3%,?,-4%,11%
CCCCN(C(=O)c1ccc(NC2CC2)c([N+](=O)[O-])c1)c1c(N)n(CC(C)C)c(=O)[nH]c1=O,?,-19%,17%,1%,3%,-23%
Cc1cc(F)ccc1N1CCC(N2CCN(C(C)C)C(CCO)C2)CC1 (configuration not stated),-3,1%,?,?,23µM*,?
